Laboratory results reported in PubChem BioAssay AID1030 (National Center for Advancing Translational Sciences (NCATS), 2008).
The campaign covered roughly 220,000 compounds. About 16,000 (7.3%) were called active. Where a call stands in place of a potency, no number is given. Inconclusive results (about 25%) are left out. This is one part of a sample in which actives are shown more often than they occur. Calls follow the shape of the dose curve; as a rule, active = well fitted inhibition curve with a large enough effect (not every such curve was filed as active); inconclusive = small, poorly fitted or top-dose-only effect, or another doubt; inactive = no such curve, though single readings can be large or run the other way.

molecular target: Aldehyde dehydrogenase 1A1 (Homo sapiens) (UniProt P00352); assay: qHTS Assay for Inhibitors of Aldehyde Dehydrogenase 1 (ALDH1A1); conditions: Purified ALDH1A1, NADH fluorescence, propionaldehyde substrate; series mostly up to 75.3 µM
Sequence (P00352 whole entry, looked up): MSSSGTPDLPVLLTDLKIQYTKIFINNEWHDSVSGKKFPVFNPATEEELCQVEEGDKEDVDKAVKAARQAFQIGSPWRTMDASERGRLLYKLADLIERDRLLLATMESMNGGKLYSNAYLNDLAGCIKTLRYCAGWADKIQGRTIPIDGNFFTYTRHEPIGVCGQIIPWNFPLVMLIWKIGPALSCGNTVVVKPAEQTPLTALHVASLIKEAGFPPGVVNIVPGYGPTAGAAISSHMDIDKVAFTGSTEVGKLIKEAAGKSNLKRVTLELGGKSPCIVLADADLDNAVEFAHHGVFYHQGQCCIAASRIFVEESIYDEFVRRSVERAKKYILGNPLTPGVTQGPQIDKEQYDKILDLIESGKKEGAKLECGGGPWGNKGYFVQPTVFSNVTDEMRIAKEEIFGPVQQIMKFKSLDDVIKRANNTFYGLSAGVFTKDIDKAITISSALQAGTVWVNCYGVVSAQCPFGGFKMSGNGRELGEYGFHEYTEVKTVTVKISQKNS
Potency is read from the fitted curve at half-maximal effect.

SMILES | Potency
CC(C)Cn1c(CN(Cc2ccccc2)Cc2ccccc2)nc2c1c(=O)n(C)c(=O)n2C | inactive
Cn1c(=O)c2c(nc(N3CCCCCC3)n2CC(O)COc2ccc(Cl)cc2)n(C)c1=O (stereo not given) | 11.2 µM (active)
CN(/C(=N/S(=O)(=O)c1cccs1)c1ccccc1)c1ccc(O)cc1 | inactive
O=S(=O)(Nc1ncccn1)c1ccc(NS(=O)(=O)c2cccc(Cl)c2Cl)cc1 | inactive
C=CCn1c(CCNC(=O)c2ccccc2F)nnc1SCC(=O)Nc1ccc(OC)cc1 | inactive
CC1(C)CC(CC(=O)O)C(=O)O1 (stereo not given) | inactive
O=C(Nn1cnc2ccccc2c1=O)c1ccc([N+](=O)[O-])cc1Cl | inactive
CC(NC(=O)C(=O)N/N=C/c1ccc(Cl)cc1)c1ccccc1 (stereo not given) | inactive
N#Cc1ccccc1-n1c(N)c(C(=O)N2CCCC2)sc1=S | 11.2 µM (active)
CC1(C)Cc2cccc(OCC(=O)Nc3nccs3)c2O1 | inactive
COc1ccc(C(=O)CN2C(=O)NC(C)(c3ccc(C)cc3)C2=O)cc1OC (stereo not given) | inactive
Cc1ccc(OCCCC(=O)N2CCOCC2)c(C)c1 | inactive
CCN(CC)C(=O)CSc1nnc(-c2cnccn2)n1-c1ccc(C)cc1 | inactive
CCc1ccc(NC(=O)c2ccc(Cn3cc([N+](=O)[O-])cn3)cc2)cc1 | inactive
COCCCNC(=S)NC(=O)c1ccccc1 | inactive
O=C(c1cccc(S(=O)(=O)N2CCCC2)c1)N(Cc1ccco1)C1CCS(=O)(=O)C1 (stereo not given) | inactive
Cn1cc(CCC(=O)NCc2ccc3c(c2)OCO3)c2ccccc21 | inactive
CCOc1ccccc1C(=O)NCc1ccco1 | inactive
Cc1ccnc(N)c1 | inactive
CCOC(=O)Cc1ncccc1C(=O)Nc1ccc(OC)cc1 | inactive
Cc1ccc(C(=O)N2CCN(S(=O)(=O)N3CCOCC3)CC2)cc1 | inactive
CCOCCCN(C(=O)Cn1nnc(-c2ccc(OC)c(OC)c2)n1)C(CC)C(=O)NC1CCCC1 (stereo not given) | inactive

SMILES | Potency
CCn1cc(C(=O)N2CCN(Cc3ccc4c(c3)OCO4)CC2)c2cc(OC)c(OC)cc2c1=O | 2.24 µM (active)
Cc1ccc(C2=N/C(=C\c3ccc(OS(=O)(=O)c4ccc(C)cc4)cc3)C(=O)O2)cc1 | 25.1 µM (active)
CCn1cc(C(=O)N2CCN(C3CCCCC3)CC2)c2cc(OC)c(OC)cc2c1=O | inactive
CC(C)C(=O)Nc1ccc(C(=O)NNC(=O)c2cccs2)cc1 | inactive
Cn1nccc1NC(=O)CC(CC(=O)O)c1ccccc1 (stereo not given) | inactive
S=C(NNC(=S)NC1CC2CCC1C2)NC1CC2C=CC1C2 (stereo not given) | 20 µM (active)
NS(=O)(=O)c1ccc(NC(=S)NNC(=O)c2cccs2)cc1 | 12.6 µM (active)
CC(=O)Nc1ccc(OCCC[n+]2cccc(C(=O)[O-])c2)cc1 | inactive
COc1ccc(OC)c2[nH]c(=O)c(CCNC(=O)C(=O)c3c[nH]c4ccccc34)cc12 | inactive
CCO[C@H]1OC(C(=O)O)=C[C@@H](C2CCCCC2)[C@@H]1CCCO | inactive
O=[N+]([O-])c1ccccc1NCc1ccccc1Cl | inactive
CCc1nc(C)cn1S(=O)(=O)c1cc(OC)c(C)cc1C | inactive
COC(=O)c1c(C)[nH]c(C)c1-c1ccc([N+](=O)[O-])cc1 | inactive
CN1CCN(c2nc(Nc3ccc(O)cc3)nc3ccccc23)CC1 | inactive
Nc1c(C(=O)O)cnn1-c1ccccc1 | inactive
CC1CCCCC1NC(=O)C1CCCN1S(=O)(=O)c1cccc2nsnc12 (stereo not given) | inactive
COC(=O)C(C)Sc1nc2c(c(=O)n(C)c(=O)n2C)n1Cc1cccc(C)c1 (stereo not given) | 12.6 µM (active)
O=C(Nc1ccccc1-c1ccccc1)c1cccs1 | inactive
CN(C)/C=C(/C(=O)c1ccccc1)S(=O)(=O)c1ccc(Cl)cc1 | inactive
CC1(C)CC(=O)C(N=Nc2ccc(S(=O)(=O)N3CCCCCC3)cc2)=C(O)C1 | 2.51 µM (active)
CCCCOc1ccc(C(=O)NCc2ccco2)cc1 | inactive
CCCC(=O)Nc1cc(OCC)c(NC(=O)NC2CCCCC2)cc1OCC | inactive

SMILES | Potency
O=C(CN1CCCCCC1)NCCN1C(=O)S/C(=C\c2ccccc2Cl)C1=O | inactive
CCN(CC(=O)Nc1ccc(Cl)c(S(=O)(=O)N(C)C)c1)Cc1nc2ccccc2c(=O)[nH]1 | 25.1 µM (active)
Cc1cccc(N2C(=O)SC(N(CC(=O)O)c3cccc(C)c3)C2=O)c1 (stereo not given) | 14.1 µM (active)
COc1cccc(Cn2c(=O)c(-c3cc(F)cc(F)c3)nc3cnc(OC)nc32)c1 | inactive
CC(C)(C)NC(=O)CN(C(=O)c1ccc(Cl)nc1)c1cccc2ccccc12 | inactive
CCC(C)NC(=O)CN(C1CCCCC1)S(C)(=O)=O (stereo not given) | inactive
O=c1[nH]c(N2CCN(Cc3ccc4c(c3)OCO4)CC2)nc2c1CCCC2 | inactive
CCCOCC(O)CC(CC)C(=O)NNC(=S)Nc1ccccc1 (stereo not given) | inactive
CCC1C/C(=C/c2cccs2)C(=O)/C(=C/c2cccs2)C1 (stereo not given) | inactive
CCCCn1c(O)c(N=NC(=O)Cn2c(C(F)(F)F)nc3ccccc32)c2ccccc21 | 4.47 µM (active)
NC(CSC12CC3CC(CC(C3)C1)C2)C(=O)O (stereo not given) | 12.6 µM (active)
O=S(=O)(NCC1CCCO1)c1cnc(Cl)c(Cl)c1 (stereo not given) | 3.55 µM (active)
CN(C)S(=O)(=O)c1ccc(NC(=O)N2CCOCC2)cc1 | inactive
C/C(N)=C(/C#N)C(=O)COC(=O)c1cc(-c2ccccc2)nc2ccc(Br)cc12 | inactive
CCCN(Cc1cc2cccc(C)c2[nH]c1=O)S(C)(=O)=O | inactive
COc1ccc(NC(=O)c2ccccc2[N+](=O)[O-])cc1OC | inactive
O=C(NNC(=S)NC1CCCCC1)c1ccccc1Cl | inactive
CCC(C(=O)Nc1ccc(C(C)C)cc1)c1ccccc1 (stereo not given) | inactive
COc1ccc(N2CCN(C(=O)CCSCc3ccccc3F)CC2)cc1 | inactive
O=C(COc1ccc(Cl)cc1[N+](=O)[O-])N1CCCCC1 | inactive
COc1ccc(C)cc1-n1nnnc1SCc1nc2ccccc2c(=O)[nH]1 | 39.8 µM (active)
